In all, about 370,000 compounds went through this assay and about 4,800 (1.3%) were called active.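 Rule for the calls: active = inhibition above about 21% made by adding two undisclosed values (limit read from the data); inactive = the rest.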 What follows is part of a selection rich in actives, with near analogues and random picks from the rest.
Biological target: Protein arginine N-methyltransferase 1 (Homo sapiens) (UniProt Q99873)
Assay: human PRMT1 activity-probe blockers – biochemical, fluorescence polarization, primary screen (AID 652257)
Conditions: recombinant PRMT1, activity-based probe fluorescence polarization; at 2.79 µM; hits give high values

Sequence of Protein arginine N-methyltransferase 1 (Homo sapiens) (Q99873 whole entry, looked up): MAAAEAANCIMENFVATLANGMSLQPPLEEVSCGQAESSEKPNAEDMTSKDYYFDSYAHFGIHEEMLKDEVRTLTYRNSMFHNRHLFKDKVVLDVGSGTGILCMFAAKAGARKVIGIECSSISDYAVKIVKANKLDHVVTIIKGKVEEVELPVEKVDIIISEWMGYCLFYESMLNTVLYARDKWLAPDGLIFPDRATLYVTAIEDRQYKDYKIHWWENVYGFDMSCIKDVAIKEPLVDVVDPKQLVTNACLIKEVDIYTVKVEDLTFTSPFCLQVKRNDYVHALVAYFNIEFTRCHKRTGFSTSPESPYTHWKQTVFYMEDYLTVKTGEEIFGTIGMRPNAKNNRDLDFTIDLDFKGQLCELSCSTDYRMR

inhibition, active:
COC(=O)CNC(c1ccccc1Cl)c1cc(Br)ccc1NC(=O)CCN1CCOCC1 (centres undefined) 21.5%
C[C@@H](NC(=O)OC(C)(C)C)c1nnc(S(=O)(=O)Cc2ccccc2)o1 21.3%
COCCNC(=O)Nc1ccc2nc(-c3ccco3)c(-c3ccco3)nc2c1 88.9%
COc1cccc(NC(=O)CSc2nccn(-c3ccc4c(c3)OCCO4)c2=O)c1 29.1%
CCOC(=O)N1CCN(C(c2cccnc2)c2ccc3cccnc3c2O)CC1 (centres undefined) 26.1%
O=S(=O)(O)c1cc2onnc2c2ccccc12 40.6%
O=C(c1ccc[nH]c1=S)N1CCN(S(=O)(=O)c2ccc(Br)cc2Cl)CC1 31.8%
NC(=O)c1c(Nc2nc3c(F)cccc3s2)sc2c1CCCC2 48.8%
CCOc1cccc(/C=N/N2C(=O)CSC2=S)c1O 63.6%
CSc1nc(C)cc(SC(C(C)=O)C(=O)Nc2ccccc2)n1 (centres undefined) 73.7%
Clc1ccc(C2=CSC3=Nc4cccc5cccc(c45)N23)cc1 22.6%
C=CCn1c(=S)[nH]c2scc(-c3ccco3)c2c1=O 38.1%
Cc1nnc(SCC2=C(C(=O)O)N3C(=O)C(NC(=O)Cn4nc(C)c(Cl)c4C)C3SC2)s1 (centres undefined) 34.1%
Cc1ccc(-c2nn(-c3ccccc3)cc2CN(Cc2ccccc2)C(=O)CCC(=O)O)o1 30.5%
Cc1cc2nc3c(=O)n(Cc4ccccc4)c(=O)[nH]c3nc2cc1N 142%
Cc1nc2ccc(S(=O)(=O)NCC(=O)O)cc2s1 36.9%
C=CCSC1=C(C#N)C(c2cc(Br)c(O)c(OC)c2)CC(=O)N1 (centres undefined) 23.6%

inhibition, inactive:
C=C(C)C1CC23C(=O)C4(C(=O)c5ccccc5)C[C@@]5(C)CCC(CC2C1(C)C)(C4=O)C35OC (some centres undefined) 3.86%
O=C(CSc1ccccc1)Nc1cccc(S(=O)(=O)N2CCCCC2)c1 -5.2%
CCn1c(=S)[nH]c2sc3c(c2c1=O)CCCCC3 -0.49%
O=C1CCC/C(=N\NC(=O)NC2CCCCC2)C1 0.8%
C[C@H]1[C@H](NC(=O)c2cccc(N(C)C)c2)CC[C@@]23CCCN2C(=O)CCC[C@@H]13 -0.17%
COc1ccc(CCN2C(=O)C3CC=C(C)CC3C2=O)cc1OC (centres undefined) 0.69%
O=C(CSc1cccc[n+]1[O-])NCCCc1ccccc1 -1.06%
Cc1ccc(S(=O)(=O)C2(S(=O)(=O)c3ccc(C)cc3)CCCC2)cc1 1.95%
COc1ccc(Cn2cc(CN3[C@@H](CC(C)C)COc4cc(Br)ccc4S3(=O)=O)nn2)cc1 -4.17%
Cc1cc(C(=O)Nc2ccc(C)c(S(=O)(=O)N3CCOCC3)c2)c2ccccc2n1 0.88%
O=C(NCc1ccc(Cl)cc1)C1CCCN(c2nc3ccccc3o2)C1 (centres undefined) 4.6%
CC(CCN1CCC(C(O)(c2ccccc2)c2ccccc2)CC1)Oc1ccc([N+](=O)[O-])cc1Cl (centres undefined) -5.87%
O=C(NC1CCCCC1)C(c1cc2ccccc2o1)n1c(=O)c(-c2ccco2)nc2ccccc21 (centres undefined) 10.9%
Cc1cc(NC(=O)COC(=O)/C=C/c2ccc(C)o2)no1 5.65%
COc1ccc(-n2c(SCC(=O)Nc3ccc4cn[nH]c4c3)nnc2-c2cccnc2)cc1 -1.98%
Cc1cccc(NC(=O)CSc2nc3c(c(=O)[nH]2)CCCC3)c1C -0.58%
COc1ccccc1C(C)NC(=O)Cc1ccsc1 (centres undefined) -0.88%
Cc1ccccc1CS(=O)(=O)Cc1ccc(C(=O)Nc2ccc(Cl)cc2)o1 5.39%
N#CC1(NC(=O)COC(=O)Cc2n[nH]c(=O)c3ccccc23)CCCCC1 1.07%
COc1ccc(OCC(=O)OCCN(C)C)cc1 -3.78%
CC(=O)OCCN1CCCC12CCC(c1ccccc1)CC2 (centres undefined) 2.94%
COC(=O)C1CN(CCc2ccccc2)CCS(=O)(=O)N1Cc1cccc(Cl)c1 (centres undefined) 4.71%
c1coc(CCNc2ncnc3ccc(-c4ccc5c(c4)OCO5)cc23)c1 15%
O=C(CSc1nc2ccccc2s1)N=Nc1c(O)[nH]c2ccccc12 2.56%
CC(=O)Nc1nc2ncccn2c1-c1ccc(C(F)(F)F)cc1 5.51%
Cc1cc(NC(=O)CCN2CCN(Cc3ccccc3)CC2)ccc1Br 0.6%
CC(NCc1nc2ccccc2n1C)C12CC3CC(CC(C3)C1)C2 (centres undefined) 5.86%
Cc1cccc(C)c1NC(=O)C(c1cccc(F)c1)N1CCN(C)CC1 (centres undefined) -4.4%
CC(c1ccc(N)cc1)c1cn(C)c2ccccc12 (centres undefined) -3.45%
Cc1cc(C)nc(NC(=S)N2CCN(c3ccc(C(F)(F)F)cn3)CC2)c1 7.93%
C[C@@H]1COc2cccc(N3CCCC3)c2S(=O)(=O)N1C 10.8%
Cc1cccc(C)c1NC(=O)N1CC(C)OC(C)C1 (centres undefined) 1.08%
COC(=O)CC1CCc2cc(C)cc(C(CC(C)C)NC(=O)[C@H](CC(C)C)NC(=O)OCc3ccccc3)c2O1 (some centres undefined) -2.67%
COC(=O)[C@@]1(Sc2ccc(C)cc2)CC(=O)N(c2cccc(SC)c2)[C@@H]1c1ccccc1 4.3%
CCc1c(C)c2ccc(OC3CCCCC3=O)cc2oc1=O (centres undefined) -0.12%
CCCC(NC(=O)c1ccccc1)c1nc2ccccc2n1Cc1ccc(C(=O)OC)o1 (centres undefined) -1.43%
COc1ccccc1C(=O)CSc1nnc(-c2ccccn2)n1-c1ccccc1 -1.16%
COc1ccc2c(c1)N(C)/C(=C1/SC(=S)N(NC(C)=O)C1=O)S2 -3.82%
O=C(NCC(=O)N1CCN(c2ncc(C(F)(F)F)cc2Cl)CC1)c1ccc(Br)o1 -1.7%
NC(=O)NC(=O)CSc1nc2cc([N+](=O)[O-])ccc2n1-c1cccc(C(F)(F)F)c1 -3.17%
CCOc1ccc(-c2n[nH]c(=S)n2/N=C/c2cc3c(cc2[N+](=O)[O-])OCO3)cc1 -0.65%
CC1(C)SC2c3ccccc3C(=O)N2[C@@H]1C(=O)NCc1ccco1 (some centres undefined) 2.92%
COC(=O)[C@]12C[C@H](CC(=O)NCc3ccccc3)C(=O)N(Cc3ccccc3)C1=C[C@H](COCc1ccccc1)O[C@@H]2C 1.65%
C=CS(=O)(=O)N(Cc1nnn(Cc2ccccc2)c1Br)[C@H](C(=O)OC)C(C)C -6.2%
CC(=O)N1CCCN(C2=Nc3ccccc3Sc3ccccc32)CC1 -2.73%
COc1cccc(N2C(=O)CC(N3CCN(S(=O)(=O)c4ccccc4)CC3)C2=O)c1 (centres undefined) 4.31%
O=C(NCc1cccnc1)c1cnc2ccccc2n1 -0.09%
COC(=O)C[C@H]1CC[C@H]2[C@H](COc3ccc(NC(=O)C4CC4)cc3C(=O)N2C)O1 1.52%
Cc1cc(-c2n[nH]c(=S)n2-c2ccc(C)c(C)c2)no1 4.04%
CC1CCc2c(nc3ncnn3c2Nc2ccc(OC(F)(F)F)cc2)C1 (centres undefined) 0.92%
Cc1ccc2c(c1)c1ncnc(N3CCc4ccccc4C3)c1n2C -0.03%
O=C(c1c[nH]c2ccccc12)N1CCC(Oc2cccnc2)CC1 -5.2%
Cc1nnc(SC(C(=O)Nc2cc(Cl)cc(Cl)c2)c2ccccc2)[nH]c1=O (centres undefined) 11.5%
COc1ccc(C2CC(=O)n3c(nc4ccccc43)S2)cc1OC (centres undefined) 0.28%
Cc1cccc(NC(=O)CSc2nnc(CCNC(=O)OC(C)(C)C)o2)c1C -1.24%
CN(CC(=O)Nc1ccc(C(N)=O)cc1)S(=O)(=O)c1ccc2c(c1)OCCO2 -3.91%
CC1(C)CC(CNCCC(c2ccc(F)cc2)c2ccco2)CCO1 (centres undefined) -2.86%
O=C(Cn1nc([N+](=O)[O-])nc1Br)NC1CCCCC1 -3.64%
Cc1ccc(NC(=O)C(CC(=O)O)C2CCCO2)c(C)c1 (centres undefined) 2.66%
Cn1c(SCC(=O)N2CCCc3ccccc32)nc2ccccc2c1=O 0.04%
C=CCN1C(=O)[C@@H](CC(=O)NCCCOCCCC)[C@]2(C(=O)OCC)CCCCC/C=C/12 2.37%
CN1C(=O)C(Br)(Br)CC1c1cccnc1 (centres undefined) 1.18%
O=C(NC1CCC1)c1ccc(C#CC2CC2)cn1 -0.43%
CCOC(=O)c1ccc(N2C(=O)CC(N(C)Cc3ccccc3)C2=O)cc1 (centres undefined) 1.83%
Cc1c[nH]c2cccc(-c3ccc(Cl)cc3)c12 -0.29%
CCOc1ccc(NC(=O)C(C)N2C(=O)c3ccccc3C2=O)cc1 (centres undefined) -1.49%
C#CCN([C@@H](C)C(=O)OCC)S(=O)(=O)c1ccc(Br)cc1F -2.15%
O=C(NCc1ccco1)C1CCCN(S(=O)(=O)c2ccc(Cl)s2)C1 (centres undefined) -5.05%
COc1ccccc1S(=O)(=O)c1c(C)cc(C)[nH]c1=O -5.06%
Cc1cccc(NC(=O)CSc2nnc(NC(=O)CN3CCOCC3)s2)c1 0.98%
COc1ccc(C(=O)Nc2ccc(-n3nncc3C(C)(C)C)cc2)cc1 1.48%
Cc1cccc(CCNC(=O)Cn2ncc3c([nH]c4ccc(C)cc43)c2=O)c1 -0.97%

Reference: PubChem BioAssay AID652257 (The Scripps Research Institute Molecular Screening Center, 2013)
